The nature of experiment [1]: TOX21_TRB_BLA_Antagonist_Followup_viability: Viability Assessment in the Tox21 Thyroid Hormone Receptor beta Antagonism Beta-lactamase (BLA) Follow-Up Assay (AID 2283961; active = hit-call score of the fitted dose curve at least 0.9, where 1 is the maximum). The gist of the method:
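ATP-based CellTiter-Glo luminescence (30 min, room temperature) run in the same wells as the TRβ-bla readout. Cells: GeneBLAzer HEK293T expressing GAL4-TRβ LBD, exposed 18 h at 37C to compounds at 11 concentrations in triplicate, stripped-serum medium.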

The target of experiment [2] is THRB (gene 7068) (UniProt P10828). The experiment can be described thus: TOX21_TRB_COA_Antagonist_Followup_ratio: Tox21 Thyroid Hormone Receptor beta Antagonism through Coactivator Recruitment Follow-Up Assay, Ratio (AID 2283967; active = hit-call score of the fitted dose curve at least 0.9, where 1 is the maximum). The source says:
TOX21_TRb_COA_Antagonist_Followup is a secondary assay for specificity for the TOX21_TR_GH3_LUC_Agonist assay. The LanthaScreen TR-FRET TR coactivator assay kits were used to determine TR activity in a cell-free functional assay. A time-resolved fluorescence resonance energy transfer (TR-FRET) signal was indicative of coactivator (SRC-2) recruitment.TOX21_TRB_COA_Antagonist_Followup_ratio is assay component calculated in the TOX21_TRB_COA_Antagonist_Followup assay. The TR-FRET ratio of acceptor emission (ch2) to donor emission (ch1) is indicative of the resonance energy transfer to the fluorescein tag on the coactivator peptide following recruitment to the receptor.Data from the assay component TOX21_TRB_COA_Antagonist_Followup_ratio was analyzed into 1 assay endpoint. This assay endpoint, TOX21_TRB_COA_Antagonist_Followup_ratio, was analyzed in the positive analysis fitting direction relative to DMSO as the negative control and baseline of activity. Using a type of inducible reporter, loss-of-signal activity can be used to understand changes in the reporter gene as they relate to the gene THRB. Furthermore, this assay endpoint can be referred to as a primary readout, because this assay has produced multiple assay endpoints and this ratio serves a reporter gene function to understand target activity. […]

Experiment [3] has as its target Retinoic acid receptor RXR-alpha (Homo sapiens) (UniProt P19793). In words: TOX21_TR_RXR_BLA_Antagonist_Followup_ratio: Tox21 Thyroid Hormone Receptor beta Retinoid X Receptor alpha (RXRa) Antagonism Beta-lactamase (BLA) Follow-Up Assay, Ratio (AID 2283972; active = hit-call score of the fitted dose curve at least 0.9, where 1 is the maximum). The procedure, abridged: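 After 5 h attachment at 37C, HEK293T RXRa-bla cells (2,500/well, 2% charcoal-stripped FBS, no phenol red) received compounds at 11 concentrations in triplicate for 16 h. Beta-lactamase read as 460:530 nm ratio after 2 h RT substrate loading.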

A short description of experiment [4]: TOX21_TR_RXR_BLA_Antagonist_Followup_viability: Viability Assessment in the Tox21 Thyroid Hormone Receptor beta Retinoid X Receptor alpha (RXRa) Antagonism Beta-lactamase (BLA) Follow-Up Assay (AID 2283979; active = hit-call score of the fitted dose curve at least 0.9, where 1 is the maximum). The gist of the method:
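Follow-up compounds (11 concentrations, triplicate) were incubated 16 h at 37C/5% CO2 with HEK293T RXRa-bla cells seeded at 2,500/well in charcoal-stripped-serum medium. ATP content by CellTiter-Glo luminescence gave viability; curves fitted in both directions against DMSO.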

Experiment [5] in a line: CCTE_Harrill_HTTr_Viability_MCF7: CCTE's 6-hour Cell Viability Assessment for the High-Throughput Transcriptomics (HTTr) Platform, in MCF-7 cells cultured in DMEM + 10% fetal bovine serum, Harrill Lab (AID 2284010). The gist of the method:
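Viability measured through PI dye exclusion by high-content imaging at 6 h post-dosing.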

Experiment [6] can be described thus: CCTE_Harrill_HTTr_Apoptosis_MCF7: CCTE's 6-hour Apoptosis Assessment for the High-Throughput Transcriptomics (HTTr) Platform, in MCF-7 cells cultured in DMEM + 10% fetal bovine serum, Harrill Lab (AID 2284011). The procedure, abridged: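 High-content imaging of CellEvent Caspase 3/7 Green signal follows a six-hour exposure, with eight concentrations per chemical. MCF-7 cells grown in DMEM plus 10% fetal bovine serum; activity fitted in both directions against DMSO.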

A short description of experiment [7]: CCTE_Harrill_HTTr_CellCount_MCF7: CCTE's Cell Proliferation Assessment for the High-Throughput Transcriptomics (HTTr) Platform, Harrill Lab (AID 2284012; active = hit-call score of the fitted dose curve at least 0.9, where 1 is the maximum;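 also: count of Hoechst-stained nuclei per well by high-content imaging in MCF-7 cells; cells exposed to compound for six hours; intended direction is loss of nuclei count meaning fewer cells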). The gist of the method:
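Nuclei counting (Hoechst, high content imaging) in MCF-7 after a 6 h treatment at eight concentrations. Activity fitted bidirectionally, DMSO as negative control.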

Records with an inconclusive call do not appear. Calls of active or inactive are those of the source. The calls were made as follows, unless noted: active = hit-call score of the fitted dose curve at least 0.9, where 1 is the maximum; inactive = score below 0.9.

Retinoic acid receptor RXR-alpha (Homo sapiens), sequence (P19793 whole entry, looked up): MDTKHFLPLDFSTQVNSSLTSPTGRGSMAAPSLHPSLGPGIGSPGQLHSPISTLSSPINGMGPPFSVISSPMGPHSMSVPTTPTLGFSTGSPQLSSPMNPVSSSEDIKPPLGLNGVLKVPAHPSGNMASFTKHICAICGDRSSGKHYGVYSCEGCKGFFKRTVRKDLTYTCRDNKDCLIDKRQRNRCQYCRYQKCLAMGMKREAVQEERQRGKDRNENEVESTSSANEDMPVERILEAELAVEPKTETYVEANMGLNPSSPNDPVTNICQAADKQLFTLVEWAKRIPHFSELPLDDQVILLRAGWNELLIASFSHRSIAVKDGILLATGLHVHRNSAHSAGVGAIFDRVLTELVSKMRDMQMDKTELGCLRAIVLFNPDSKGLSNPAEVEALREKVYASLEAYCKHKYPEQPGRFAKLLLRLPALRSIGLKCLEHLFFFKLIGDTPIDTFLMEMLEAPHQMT
THRB (gene 7068), sequence (P10828 whole entry, looked up): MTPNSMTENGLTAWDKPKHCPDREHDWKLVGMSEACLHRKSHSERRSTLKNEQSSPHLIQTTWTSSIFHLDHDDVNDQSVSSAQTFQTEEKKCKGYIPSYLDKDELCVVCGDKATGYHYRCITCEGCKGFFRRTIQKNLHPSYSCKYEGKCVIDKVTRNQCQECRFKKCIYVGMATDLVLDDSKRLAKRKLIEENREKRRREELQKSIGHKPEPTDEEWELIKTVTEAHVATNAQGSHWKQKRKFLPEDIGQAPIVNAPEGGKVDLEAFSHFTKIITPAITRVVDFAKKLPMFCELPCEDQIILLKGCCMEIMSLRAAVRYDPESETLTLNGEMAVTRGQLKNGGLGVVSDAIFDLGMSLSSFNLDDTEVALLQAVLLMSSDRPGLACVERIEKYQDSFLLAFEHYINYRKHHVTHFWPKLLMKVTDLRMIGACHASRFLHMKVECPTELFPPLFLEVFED

For the compound `Oc1c(Cl)cc(Cl)c(Cl)c1Cc1c(O)c(Cl)cc(Cl)c1Cl`, the AC50 – broadly, the midpoint of the concentration-response curve, whichever way the signal moves – in experiment [1] is 8.64 µM (active); in experiment [4], 33.3 µM (active). In addition, the outcome in experiment [2] and in experiment [3] was inactive.
With `c1ccc(Oc2ccccc2)cc1`, the result in experiment [5], in experiment [6] and in experiment [7] was inactive.
In the case of `C[C@@H]1CCN(C(=O)[C@H](CCCN=C(N)N)NS(=O)(=O)c2cccc3c2NC[C@H](C)C3)[C@@H](C(=O)O)C1`, the outcome in experiment [5] and in experiment [6] was inactive.
For `CS(=O)(=O)c1ccc(C2=C(c3ccccc3)C(=O)OC2)cc1`, the outcome in experiment [5], in experiment [6] and in experiment [7] was inactive.
In the case of `CC(O)C1CCCCC1` (configuration not stated), the result in experiment [5], in experiment [6] and in experiment [7] was inactive.
On to `O=c1c(O)c(-c2ccc(O)cc2)oc2cc(O)cc(O)c12`, for which the result in experiment [5] and in experiment [7] was inactive.
With `CN(C)CCOC(C)(c1ccccc1)c1ccccn1` (configuration not stated), the outcome in experiment [5], in experiment [6] and in experiment [7] was inactive.
As to `O=C(O)c1cccnc1C(=O)O`, the outcome in experiment [5] and in experiment [6] was inactive.
For `CCCCCc1ccco1`, the result in experiment [5] and in experiment [6] was inactive.
With `O=C(O)c1ccc(O)cc1`, the result in experiment [5] and in experiment [7] was inactive.
In the case of `CN1C(=O)c2ccccc2C1=O`, the outcome in experiment [5] and in experiment [6] was inactive.
`O=[N+]([O-])c1cccc(Cl)c1`: the outcome in experiment [5] and in experiment [6] was inactive.
For the compound `CS(=O)(=O)c1ccc(Cl)cc1`, the result in experiment [5] and in experiment [7] was inactive.
Take `C=C(C)[C@@H]1CC=C(C)C(=O)C1`: the result in experiment [5] and in experiment [6] was inactive.
As to `CC(C)NCC(O)COc1ccc(CC(N)=O)cc1` (configuration not stated), the result in experiment [5] and in experiment [6] was inactive.
Consider `COc1ccc(CCN2CCC(Nc3nc4ccccc4n3Cc3ccc(F)cc3)CC2)cc1`, for which the AC50 in experiment [5] is 76.2 µM (active). The outcome in experiment [6] was inactive.
With `O=C(c1ccccc1)C(O)c1ccccc1` (configuration not stated), the outcome in experiment [5], in experiment [6] and in experiment [7] was inactive.
Consider `CC(C)(C)c1ccc(C(=O)O)cc1`, for which the outcome in experiment [5] and in experiment [6] was inactive.
Take `OC[C@H]1O[C@@H](Oc2ccc(O)cc2)[C@H](O)[C@@H](O)[C@@H]1O`: the result in experiment [5] and in experiment [7] was inactive.
As for `Clc1ccc(C(c2ccccc2Cl)C(Cl)Cl)cc1` (configuration not stated), the outcome in experiment [5] and in experiment [7] was inactive.
For `O=P(O)(O)O`, the outcome in experiment [5] and in experiment [7] was inactive.
With `ON=C1CCCCC1`, the outcome in experiment [5], in experiment [6] and in experiment [7] was inactive.
Consider `Cc1ncc([N+](=O)[O-])n1CCO`, for which the outcome in experiment [5] and in experiment [6] was inactive.
In the case of `O=c1[nH]c(=O)c2cn[nH]c2[nH]1`, the result in experiment [5] and in experiment [7] was inactive.
As for `O=C1c2ccccc2C(=O)c2c(O)ccc(O)c21`, the result in experiment [5] and in experiment [7] was inactive.
`Clc1cc(Cl)c(-c2c(Cl)c(Cl)cc(Cl)c2Cl)cc1Cl`: the outcome in experiment [5], in experiment [6] and in experiment [7] was inactive.
For `O=CCc1ccccc1`, the outcome in experiment [5] and in experiment [6] was inactive.
Regarding `COc1cc([C@@H]2c3cc4c(cc3[C@@H](O[C@@H]3O[C@@H]5CO[C@@H](C)O[C@H]5[C@H](O)[C@H]3O)[C@H]3COC(=O)[C@H]23)OCO4)cc(OC)c1O`, the outcome in experiment [5] and in experiment [6] was inactive.
Take `C=C(C)[C@H]1CC=C(C)C(=O)C1`: the result in experiment [5], in experiment [6] and in experiment [7] was inactive.
Take `COc1ccc(COC(C)=O)cc1`: the result in experiment [5], in experiment [6] and in experiment [7] was inactive.
Consider `CN(C)CCOc1ccc(/C(=C(/CCCl)c2ccccc2)c2ccccc2)cc1`, for which the AC50 in experiment [5] was 68.7 µM (active); in experiment [6] it was 50 µM (active).
Consider `CC(C)(C)C1=CC(=O)C(C(C)(C)C)=CC1=O`, for which the result in experiment [5], in experiment [6] and in experiment [7] was inactive.
As to `CC1(C)COCN1`, the result in experiment [5], in experiment [6] and in experiment [7] was inactive.
Take `c1ccc(CCc2ccccc2)cc1`: the outcome in experiment [5], in experiment [6] and in experiment [7] was inactive.
For the compound `OCCc1ccccc1`, the outcome in experiment [5], in experiment [6] and in experiment [7] was inactive.
Consider `C=CC(=O)OCCCC`, for which the result in experiment [5] and in experiment [6] was inactive.
In the case of `C[C@H]1C[C@@H](O)CC(C)(C)C1`, the outcome in experiment [5] and in experiment [6] was inactive.
Regarding `CC1(C)O[C@@H]2[C@@H](CO[C@@]3(COS(N)(=O)=O)OC(C)(C)O[C@@H]23)O1`, the result in experiment [5], in experiment [6] and in experiment [7] was inactive.
Regarding `CCCCCCCCCC(=O)OC`, the result in experiment [5], in experiment [6] and in experiment [7] was inactive.
For `CC=Cc1ccc(OC)c(OC)c1`, the outcome in experiment [5] and in experiment [6] was inactive.

Values taken from PubChem BioAssay (EPA / NIEHS).
